Screening results: PubChem BioAssay, National Center for Advancing Translational Sciences (NCATS)
MCF10A rereplic: DNA re-replication induction in MCF 10a cells. MCF 10A DNA re-replication, Hoechst nuclear intensity, 48 h. Potency, µM (top dose mostly 46.1 µM), for inactives: at the highest dose activity, positive = re-replication, most hits filed as activators. 350,000 compounds, 2.9% hits; note: potency is the fitted concentration of half-maximal effect; % of control where 0% means no effect; nearly all actives have a fitted effect of over 50% in size
KB-V1 cytotox: KB-V1 MDR subline cytotoxicity; KB-V1 MDR cells viability, CellTiter-Glo, 72 h; Potency, µM (top dose mostly 46.1 µM), usual class: cytotoxic; AID 1347076; 400,000 compounds, 3.4% hits; note: potency is the fitted concentration of half-maximal effect; % is set by controls: 0 for no effect and ±100 for the full control effect; nearly all actives have a fitted effect of over 60% in size
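qHTS viability screen in drug-selected KB-V1 MDR cells: 72 h compound treatment at 37 degrees C, ATP luminescence end point.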
KB-3-1 tox: kills parental KB-3-1 adenocarcinoma cells. AID 1347075. Potency, µM (highest dose often 46.1 µM), usual class: cytotoxic. 400,000 compounds, 1.4% hits. KB-3-1 viability, CellTiter-Glo ATP luminescence, 72 h; note: potency is the fitted concentration of half-maximal effect; % is set by controls: 0 for no effect and ±100 for the full control effect; nearly all actives have a fitted effect of over 60% in size
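Cytotoxicity in the drug-sensitive parental line KB-3-1 was scored as loss of CellTiter-Glo luminescence following 72 h incubation with compound. Values come from curve fitting of normalized concentration-response data.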
SW480 rereplic: inducers of DNA re-replication in SW480 colon cancer cells; SW480 DNA re-replication, Hoechst DNA content imaging, 48 h; Potency, µM (series often up to 46.1 µM), without a hit: at the highest dose re-replication activation, most hits filed as activators; 340,000 compounds, 1.8% hits; AID 624297; note: potency is the fitted concentration of half-maximal effect; % of control where 0% means no effect; nearly all actives have a fitted effect of over 55% in size
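SW480 cells exposed to compounds for 48 hr at 37 C, 5% CO2, then Hoechst-stained 40 min. Nuclear DNA content imaged by fluorescence scanning (405 nm excitation, 500-530 nm emission); re-replication scored as increased high-intensity nuclei.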
DRD3 agonist: agonists of human D3 dopamine receptor. AID 652048. max activation, %. D3R DiscoveRx beta-arrestin cells, luminescence, 90 min. P35462. 410,000 compounds, 0.58% hits; in the data active = max activation above about 30%; note: 0% is about no effect
Target sequence (P35462 whole entry, looked up): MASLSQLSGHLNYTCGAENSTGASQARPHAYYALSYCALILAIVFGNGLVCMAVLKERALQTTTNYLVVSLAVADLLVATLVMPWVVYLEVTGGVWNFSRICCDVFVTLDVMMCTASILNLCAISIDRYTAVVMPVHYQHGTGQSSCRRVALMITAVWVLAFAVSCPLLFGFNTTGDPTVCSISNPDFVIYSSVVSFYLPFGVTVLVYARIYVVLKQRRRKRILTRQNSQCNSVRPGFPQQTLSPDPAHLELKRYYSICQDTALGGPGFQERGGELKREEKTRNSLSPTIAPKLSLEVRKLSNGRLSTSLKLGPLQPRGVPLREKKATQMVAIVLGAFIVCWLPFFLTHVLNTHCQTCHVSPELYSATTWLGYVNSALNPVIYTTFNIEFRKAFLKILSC
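Agonist mode: compounds and dopamine controls were applied to plated cells for 90 min at 37 degrees C after an overnight attachment at 1500 cells/well. Luminescent read-out followed 30 - 60 minutes at room temperature with DiscoveRx detection reagent.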
D3 antag: D3 dopamine receptor (human) antagonism; D3R cells, DiscoveRx beta-arrestin luminescence, antagonist mode; hits give low values; 360,000 compounds, 2.5% hits; max response, negative = inhibition, %; P35462; AID 652054; in the data active = max response below about -50%; inconclusive = no clear call, values can overlap the other calls; note: % is set by controls: 0 for no effect and ±100 for the full control effect
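Cells plated overnight at 1500 cells/well, then exposed to library compounds with dopamine controls for 90 minutes at 37 degrees C. DiscoveRx reagent added for 30–60 minutes at room temperature; luminescence read, quantitative HTS format.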
Active calls of the source: *; i = inactive; ? = inconclusive; / = not tested or not shown; ! = not active in a repeat; [ ] = another dose, or the depositor's remark. A selection: hits, their analogues and other compounds. The true share with any hit is near 8.9%. Unless noted, calls come from the whole dose curve; as a rule, active = well fitted curve in the direction sought with a large enough effect; inconclusive = small, poorly fitted or top-dose-only effect, or another doubt; inactive = no such curve, though single readings can be large; an effect the other way counts as inactive or inconclusive.

SMILES	MCF10A rereplic	KB-V1 cytotox	KB-3-1 tox	SW480 rereplic	DRD3 agonist	D3 antag
CCCN(S(=O)(=O)c1ccccc1F)S(=O)(=O)c1ccccc1Br	21µM*	i	i	?	-23	-23
CC(=O)Nc1nnc(SCC(=O)Nc2ccc3c(c2)OCCO3)s1	-4%	?	i	1%	-13	-4
COc1ccccc1CNC(=O)CCC1N=C2c3ccccc3N=C(SCc3ccc(Cl)cc3)N2C1=O (configuration not stated)	/	/	/	/	-5	/
Cc1ccc(C=Nc2ccccc2C(N)=O)cc1	12µM*	5.8µM*	7.3µM*	?	-16	5
COc1cc([N+](=O)[O-])cc(/C=N/NC(=O)C(C)Nc2cccc(C)c2)c1O (configuration not stated)	?	?	?	/	-19	-55*
CCN(Cc1ccccc1)Cc1c(O)ccc2c(=O)c(-c3ccccc3Cl)c(C(F)(F)F)oc12	/	i	i	/	-11	/
CCN(CC)CCN(C(=O)c1ccc2c(c1)CCCC2)c1nc2ccc(OC)cc2s1	?	i	i	0%	-7	?
Cc1cc(C)c(S(C)(=O)=O)c(Oc2ccc(C(C)(C)C)cc2)n1	20%	16µM*	i	-38%	-8	1
CCCCC(=NCCc1c(C)[nH]c2ccc(OC)cc12)C1=C(O)CC(c2ccccc2)CC1=O (configuration not stated)	2.6µM*	5.8µM*	3.7µM*	7.3µM*	-2	-22
COc1ccc(CNC(=O)c2sc(=O)n(Cc3ccccc3OC)c2C)cc1	/	9.2µM*	?	/	6	2
O=C(NCc1ccccc1F)C1CCN(c2nnc(-n3cccc3)s2)CC1	/	i	i	/	1	/
COc1ccc(OC)c(-c2csc(NC(=O)Cc3ccccc3OC)n2)c1	11%	?	i	22%	-23	-63*
O=C(Nc1ccc(N2CCCCC2)cc1)c1ccc([N+](=O)[O-])o1	?	?	?	?	-13	?
Cc1nn(CC(=O)N2CCN(c3ccccc3)CC2)c(=O)c2cc3cc(F)ccc3n12	/	?	i	/	6	/
CCOC(=O)c1c(-c2ccc(F)cc2)csc1NC(=O)CCN1C(=O)c2ccccc2C1=O	0%	?	i	-2%	4	1
Cc1ccc(NC2=C(CC(=O)O)C(c3ccc(F)cc3)N(c3ccc(C)cc3)C2=O)cc1 (configuration not stated)	/	i	i	/	8	/
Cc1ccc(N=Nc2c(=O)[nH]n3c(C)cc(C)nc23)cc1	0%	i	i	-3%	6	-6
CC(C)C[C@H](NC(=O)c1nc[nH]c1C(=O)NCC(=O)OC(C)(C)C)C(=O)OC(C)(C)C	-16%	i	i	16%[9.22 µM]	8	5
CCNC(=O)C(=O)NCC1CCCN1S(=O)(=O)c1cccs1 (configuration not stated)	1%	i	i	1%	0	11
CCOC(=O)C1=C(N)Oc2ccc3ccccc3c2C1c1cccc(O)c1 (configuration not stated)	?	i	i	-3%	-4	4
COc1ccc2oc3cc(C)[n+]([O-])c(-c4ccc(Cl)cc4)c3c2c1	17%	?	?	-1%	-1	19
CC(=O)Nc1c(NC(C)C)c2ccccc2oc1=O	5%	i	i	4%	2	-15
CCOC(=O)c1sc2nc3c(SCCC(=O)O)cc(C(=O)c4cc(OC)ccc4O)cn3c(=O)c2c1C	?	i	i	2.6µM*	11	1
N#Cc1ccc(-c2ccc(Cl)cc2)nc1SCC(=O)c1cccc(Cl)c1	-2%[9.22 µM]	?	?	-22%	-3	2
CCc1cccc(C)c1NC(=O)c1cc(S(=O)(=O)N2CCN(c3ccccc3)CC2)ccc1F	/	i	i	/	0	/
SMILES	MCF10A rereplic	KB-V1 cytotox	KB-3-1 tox	SW480 rereplic	DRD3 agonist	D3 antag
CCc1ccc2oc(C(=O)Nc3sc4c(c3C(=O)NC)CCCC4)cc(=O)c2c1	/	i	i	/	3	/
Cn1cc([N+](=O)[O-])c(C(=O)Nc2ccn(C34CC5CC(CC(C5)C3)C4)n2)n1	?	15µM*	4.6µM*	?	1	10
CCN(CC)C(=O)c1sc2c(c1C)c(=O)n(Cc1ccccc1)c(=O)n2CC(=O)Nc1ccc(OC)cc1	/	i	i	/	3	/
Cc1sc2ncn(CC(=O)N3CCN(c4cccc(Cl)c4)CC3)c(=O)c2c1S(=O)(=O)N1CCC(C)CC1	/	i	i	/	-8	/
CC1CCN(C(=O)CN2c3ccc(Br)cc3-c3ccccc3S2(=O)=O)CC1	/	i	i	/	-5	/
CC(C)Cn1cnc2c(N)nc3ccccc3c21	?	?	i	0.58µM*!	8	3
COCCN(C(=O)CSc1nc2ccccc2o1)c1c(N)n(Cc2ccccc2)c(=O)[nH]c1=O	0%	?	i	1%	-1	21
CC(=O)Nc1ccc(Nc2nc(C)nc3c2nnn3Cc2ccccc2Cl)cc1	?	?	i	?	-20	-74*
OC(CCCN1CCCCC1)(c1ccccc1)c1ccccc1	12%	i	i	5%	-98	-101*
O=S(=O)(NCC(Nc1ccc(Cl)cc1)c1ccccc1)c1ccccc1 (configuration not stated)	4.6µM*	18µM*!	?	?	-2	-6
Nc1nc2ccccc2n1/N=C/c1ccc(-c2ccccc2)o1	?	21µM*	?	?	3	4
CCC(C)NC(=O)C1CCN(CCCc2ccccc2)CC1 (configuration not stated)	17%	?	i	-2%	-6	1
NS(=O)(=O)c1ccc(N/N=C/c2ccc(C(=O)O)cc2)c([N+](=O)[O-])c1	2%	i	i	-1%	0	-51*
CC(Oc1cccc(Cl)c1)C(=O)Nc1cc(Cl)ccc1N1CCOCC1 (configuration not stated)	?	?	i	9.2µM*	1	-15
O=C(CN(C(=O)c1cccc([N+](=O)[O-])c1)C1CCCCC1)Nc1ccc(Cl)c([N+](=O)[O-])c1	22%	?	?	-1%	-12	-79*
Cc1nc(NCCN2CCOCC2)c2oc3ccccc3c2n1	-4%	i	i	-14%	-2	-3
Cc1ccccc1NC(=O)/C=C/c1ccc([N+](=O)[O-])s1	1.6µM*	?	?	0.16µM*	-9	-51*
NCCS	2%	i	i	-3%	65*!	-85*
Cc1nonc1OCCNC(=O)C12CC3CC(CC(C3)C1)C2	0%	23µM*	i	?	-6	-25
COc1ccc(/C=C(\NC(=O)c2ccc(OC)cc2)C(=O)Nc2ccccc2C(=O)O)cc1	3%	i	i	-23%	22	6
O=C(N/N=C(\c1ccccc1)c1ccccn1)c1ccccc1Cl	?	?	?	?	-4	?
